According to PubChem BioAssay (NCATS):
Records with an inconclusive call do not appear. A call without a number means that no potency is given here. Active and inactive are the calls of the source. Unless noted, calls follow the shape of the dose curve; as a rule, active = well fitted curve in the direction sought with a large enough effect; inconclusive = small, poorly fitted or top-dose-only effect, or another doubt; inactive = no such curve, though single readings can be large; an effect the other way counts as inactive or inconclusive.

Assays:
[1] = test system: Zika virus NS2B-NS3 protease (linked construct); assay: Confirmatory screen NINDS AMC qHTS for Zika virus inhibitors (AID 1347152); also: potency is read from the fitted curve at half-maximal effect; nearly all actives have a fitted effect of over 70% in size
Procedure, shortened: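 In this dose-response qHTS, AMC release from 10 microM Bz-Nle-KRR-AMC by 1 nM linked protease is measured over 15 minutes (about 20% conversion) at pH 8.0. Percent inhibition is fitted to a 4-parameter Hill curve.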

[2] = test system: Zika virus NS2B-NS3 protease (unlinked complex); assay: Confirmatory screen GU AMC qHTS for Zika virus inhibitors (AID 1347153);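 also: enzyme at 25 nM with substrate at 10 µM below its Km of 18.3 µM; potency is read from the fitted curve at half-maximal effect; nearly all actives have a fitted effect of over 70% in size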
Procedure, shortened: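 Noncovalent NS2B hydrophilic domain/NS3 protease complex (25 nM) in 10 mM Tris-HCl pH 8.0, 0.01% Tween 20 was preincubated 15 min at room temperature with compounds. Then 10 µM AMC substrate (Km 18.3 µM) was added; fluorescence was read over 15 min and fitted to a 4-parameter Hill equation.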

[3] = test system: Zika virus NS2B-NS3 protease; assay: Primary screen GU AMC qHTS for Zika virus inhibitors (AID 1347154); also: nearly all actives have a fitted effect of over 70% in size; also: potency is read from the fitted curve at half-maximal effect
Procedure, shortened: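 Unlinked Zika NS2B hydrophilic domain/NS3 protease domain noncovalent complex (25 nM final) in 10 mM Tris-HCl pH 8.0, 0.01% Tween 20, with AMC peptide substrate. Fluorescence (ex 340, em 450 nm) change over 15 min, room temperature; percent inhibition fitted to 4-parameter Hill equation.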

[4] = Confirmatory screen NINDS Rhodamine qHTS for Zika virus inhibitors (AID 1347161); also: potency is read from the fitted curve at half-maximal effect; nearly all actives have a fitted effect of over 60% in size
Procedure, shortened: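 Enzyme (25 nM, linked NS2B-NS3) was preincubated 15 min with compound in 10 mM Tris-HCl pH 8.0, 0.01% Tween 20. Rhodamine110 substrate (1.5 microM) was then added and fluorescence read at start and after 15 min.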

[5] = test system: Zika virus NS2B-NS3 protease (linked); assay: 384 well plate NINDS AMC confirmatory qHTS for Zika virus inhibitors (AID 1347163); also: potency is read from the fitted curve at half-maximal effect; nearly all actives have a fitted effect of over 50% in size
Procedure, shortened: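 Linked protease 5/30/60 nM final; cpds up to 1 mM final, ~15 min preinc. Substrate Ac-VKTGKR-AMC 30 microM final. RT, dark, 25 min; FI ex 355/em 460; normalized to no-enzyme/no-inhibitor ctrls.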

[6] = test system: Zika virus NS2B-NS3 protease (linked construct); assay: 384 well plate NINDS Rhodamine confirmatory qHTS for Zika virus inhibitors (AID 1347164); also: potency is read from the fitted curve at half-maximal effect; nearly all actives have a fitted effect of over 65% in size
Procedure, shortened: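 Compounds are incubated about 15 minutes with linked protease (5, 30 or 60 nM final). Rhodamine 110-tagged Ac-LKRR substrate (10 microM final) is added and fluorescence measured after 25 minutes.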

[7] = HepG2 cells viability qHTS for Zika virus inhibitors (AID 1347168); also: potency is read from the fitted curve at half-maximal effect
Procedure, shortened: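 Counter-screen for cytotoxicity of hits from NS2B-NS3 protease qHTS. Overnight-attached cells (2.5 x 10^5 cells/mL, DMEM/4% FBS) were dosed in titration, incubated 24 to 48 hours, then assayed by CellTiter Glo.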

[8] = Primary qHTS for small molecule stabilizers of the endoplasmic reticulum resident proteome: Secreted ER Calcium Modulated Protein (SERCaMP) assay (AID 1508630)
Procedure, shortened: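 GLuc-SERCaMP-expressing SH-SY5Y cells, pretreated 16 h with compound, are challenged with thapsigargin to empty ER calcium stores; after 4 h, coelenterazine is added directly to the medium and luminescence is imaged.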

[9] = Tertiary RLuc qRT-PCR qHTS assay for Zika virus inhibitors (AID 1347169); also: top concentration of the series differs between compounds; nearly all actives have a fitted effect of over 55% in size
Procedure, shortened: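 Orthogonal cell-based infection assay using recombinant ZIKV-RLuc (Cambodian) in Vero cells; compound added prior to virus at MOI 1-2. Incubation lasts 48-72 hrs at 37 degrees C before live-cell Renilla substrate is added and luminescence measured.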

[10] = Counterscreen qHTS for small molecule stabilizers of the endoplasmic reticulum resident proteome: GLuc-NoTag assay (AID 1508627);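 also: SH-SY5Y cells given compound then 100 nM thapsigargin to empty ER calcium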
Procedure, shortened: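 SH-SY5Y cells stably expressing constitutively secreted GLuc (no SERCaMP tag) were pre-incubated 5 h, treated with compound for 19 h, then 100 nM thapsigargin for 4 h at 37C; medium GLuc read by coelenterazine luminescence.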

[11] = Validation of Assay for Modulators of Lamin A Splicing (AID 1459; active = well fitted curve in the direction sought with a large enough effect in the signal ratio; the % refers to the signal ratio;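 also: cells exposed to compound for two days before reading; ratio rise marks activators and ratio drop marks inhibitors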)
Procedure, shortened: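 Splicing correction is reported by an EGFP-containing lamin A minigene in stably transfected S3 HeLa cells, while DsRed2 controls for viability and nonspecific signal. Cells are exposed to compounds for 48 hrs before the GFP over RFP ratio is taken.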

[12] = qHTS Assay for Lipid Storage Modulators (AID 1519; calls by dose curve); conditions: Drosophila S3 cells, BODIPY lipid droplet/cell ratio, laser cytometry, cells loaded with oleic acid
Procedure, shortened: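 Cells seeded at 5,000 per well were treated with compounds over a concentration series and loaded with oleic acid (400 uM, as added). Lipid droplet fluorescence (488 nm excitation, 500-530 nm channel) was read by laser-scanning cytometry and normalized to 20 uM Triacsin C.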

[13] = target: DNA repair nuclease/redox regulator APEX1 (Homo sapiens) (UniProt P27695); assay: qHTS Validation Assay for Inhibitors of the Human Apurinic/apyrimidinic Endonuclease 1 (APE1) (AID 1705;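 also: TAMRA fluorescence gain over two minutes as APE1 cuts a quenched THF abasic duplex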)
Procedure, shortened: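 Endonuclease activity of human APE1 is followed as dequenching when the enzyme incises a tetrahydrofuran abasic site in a short duplex labelled 5'-TAMRA/3'-BHQ-2 (50 nM final), after 15 min enzyme–compound preincubation at room temperature.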

[14] = Counterscreen for APE1 Inhibitors: Fluorescent Dye Displacement Validation Assay (AID 1707)
Procedure, shortened: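 Thiazole Orange displacement from dsDNA: 250 nM ThO with 50 nM TAMRA-labelled abasic-site (tetrahydrofuran) duplex in 50 mM Tris-HCl pH7.5, 50mM NaCl, 2 mM MgCl2, 0.01% Tween-20. Loss of endpoint fluorescence (ex 480 nm, em 540 nm) flags DNA binders.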

[15] = target: Endonuclease 4 (Escherichia coli (strain K12)) (UniProt P0A6C1); assay: Counterscreen for APE1 Inhibitors: qHTS Validation Assay for Inhibitors of Endonuclease IV (AID 1708)
Procedure, shortened: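 2 nM enzyme was preincubated with compounds for 15 min at room temperature in 50 mM Tris-HCl pH 7.5, 50 mM NaCl, 2 mM MgCl2, 1 mM DTT, 0.01% Tween-20. 50 nM THF-abasic TAMRA/BHQ-2 duplex substrate started the reaction.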

[16] = qHTS for differential inhibitors of proliferation of Plasmodium falciparum line 7G8 (AID 1815);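 also: parasite growth measured after three days of incubation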
[17] = qHTS for differential inhibitors of proliferation of Plasmodium falciparum line GB4 (AID 1816); conditions: Potency: Plasmodium falciparum GB4 proliferation inhibition;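 also: parasite growth measured after 72 h incubation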
[18] = qHTS for differential inhibitors of proliferation of Plasmodium falciparum line 3D7 (AID 1876);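 also: parasite growth measured after three days of culture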
[19] = qHTS for differential inhibitors of proliferation of Plasmodium falciparum line D10 (AID 1877);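 also: parasites grown with compound for 72 h before DNA staining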
[20] = qHTS for differential inhibitors of proliferation of Plasmodium falciparum line W2 (AID 1883); conditions: Potency: Plasmodium falciparum W2 proliferation inhibition;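 also: parasites grown with compound for 72 h before lysis and staining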
[21] = qHTS for differential inhibitors of proliferation of Plasmodium falciparum line HB3 (AID 1886); conditions: Potency: Plasmodium falciparum HB3 proliferation inhibition;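 also: parasites grown with compound for 72 h before SYBR Green readout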
[22] = qHTS Assay for Modulators of Human Peripheral Myelin Protein 22 (PMP22) Expression/Activity (AID 1967; active = well fitted curve in the direction sought with a large enough effect in the signal ratio; the % refers to the signal ratio)
Procedure, shortened: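 Quantitative HTS in a mouse Schwann cell line expressing dual click beetle luciferases: Pmp22 promoter (green) and control EF-alpha promoter (red). After 24h treatment, corrected green/red signal ratio gave %Activity relative to untreated cells.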

[23] = target: Ferritin light chain (Equus caballus) (UniProt P02791); assay: qHTS Validation Assay for Identification of Novel General Anesthetics (AID 2323)
Procedure, shortened: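 Apoferritin from horse spleen (10 uM) was mixed with 1-aminoanthracene at 50% saturation in PBS, then compounds were added. After 10 min at room temperature, fluorescence was read (ex 380 nm, em 535 nm) and normalized to free-probe and complex controls.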

[24] = target: ATP-dependent DNA helicase Q1 (Homo sapiens) (UniProt P46063); assay: qHTS Validation Assay for Inhibitors of RecQ-Like Dna Helicase 1 (RECQ1) (AID 2353)
Procedure, shortened: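 50 nM RECQ1T1 preincubated 15 min with compound in Tris pH 8.0 buffer with MgCl2, DTT, Tween-20 and 2.5 ug/ml poly(dI-dC); started with 200 nM TAMRA/BHQ-2 forked duplex and 2 mM ATP. Unwinding read as fluorescence (525/598 nm), two reads 2 h apart.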

[25] = target: RecQ-like DNA helicase BLM (Homo sapiens) (UniProt P54132); assay: qHTS Validation Assay for Inhibitors of Bloom's syndrome helicase (BLM) (AID 2364)
Procedure, shortened: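 BLM 50 nM in 25 mM Tris-HCl pH 8.0, 5 mM NaCl, 2 mM MgCl2, 1 mM DTT, 0.01% Tween-20, 2.5 ug/ml poly(dI-dC); 15 min cpd preinc, RT. Start: 200 nM forked DNA + 2 mM ATP (final). TAMRA read, 2 reads 2 h apart.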

[26] = Validation screen for small molecules that induce DNA re-replication in MCF 10A normal breast cells (AID 463097); also: nearly all actives have a fitted effect of over 60% in size
Procedure, shortened: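 DNA re-replication was detected as a rise in nuclei with elevated Hoechst fluorescence after a 48 hr compound exposure of MCF 10A cells at 37 C.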

[27] = Quantitative high throughput screen for delayed death inhibitors of the malarial parasite plastid, 96 hour incubation (AID 488745); also: nearly all actives have a fitted effect of over 70% in size
Procedure, shortened: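 P. falciparum carrying an integrated firefly luciferase reporter, grown in erythrocytes (2% hematocrit, 0.1% parasitemia final) in RPMI 1640/0.5% Albumax, was exposed to compound for 96 h (two generations) at 37 C, 5% CO2. Luminescence decrease indicated growth inhibition.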

[28] = Quantitative high throughput screen for delayed death inhibitors of the malarial parasite plastid, 48 hour incubation (AID 488752); also: nearly all actives have a fitted effect of over 65% in size
Procedure, shortened: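 Erythrocytes infected with P. falciparum carrying an integrated firefly luciferase reporter (2% hematocrit, 0.1% parasitemia final) were exposed to compounds in RPMI 1640/0.5% Albumax for 48 h at 37 C, 5% CO2. Growth inhibition was scored as reduced luminescence.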

[29] = target: M-phase phosphoprotein 8 (Homo sapiens) (UniProt Q99549); assay: qHTS Validation Assay for Inhibitors for MPP8 Chromodomain Interactions with Methylated Histone Tails (AID 488949);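 also: AlphaScreen signal from MPP8 chromodomain bound to biotinylated H3K9me3 peptide; top concentration of the series differs between compounds; nearly all actives have a fitted effect of over 55% in size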
Procedure, shortened: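 Disruption of the preformed MPP8–trimethyl-H3K9 peptide complex (both 50 nM, 30 min, RT) is measured after 30 min compound exposure, using AlphaScreen proximity beads; aurintricarboxylic acid titration serves as plate control.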

[30] = target: Transient receptor potential cation channel subfamily V member 1 (Homo sapiens) (UniProt Q8NER1); assay: HTS Assay for Compounds that Act as Enhancers of the Vanilloid Receptor 1 (AID 488979)
Procedure, shortened: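 TRPV1-expressing cells loaded with Fluo-8 calcium dye; compounds added and calcium influx read kinetically for 3 min (agonist phase), then capsaicin at EC20 added and read 2 min more for enhancement. Fluorescence ex 480/em 520 nm.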

[31] = target: Thyrotropin receptor (Homo sapiens) (UniProt P16473); assay: qHTS Assay for Antagonists of the Thyroid Stimulating Hormone Receptor (AID 488980)
Procedure, shortened: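 Cells expressing human TSHR (HEK293) are dispensed in HBSS/HEPES containing 70 uM RO 20-1724, compound is added, then TSH at EC80 (4 nM final). Antibody in lysis buffer follows, 30 minutes at room temperature before HTRF detection.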

[32] = target: Thyrotropin-releasing hormone receptor (Homo sapiens) (UniProt P34981); assay: qHTS for Small Molecule Agonists and Allosteric Enhancers of Human TRH Receptor: Validation Screen for Agonists (AID 493127;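 active = calcium activation more than 3 SD above the typical response in the agonist read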;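 also: intracellular calcium rise by fluo-8 fluorescence before TRH EC20 addition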); conditions: TRH receptor agonist cell assay; at 2 µM; stronger effect = higher value
Procedure, shortened: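 TRHR-expressing cells were plated overnight in serum-containing medium, then loaded with fluo-8 calcium dye at room temperature for 30 min–1.5 h. After a 10 s baseline, compound was pin-transferred and calcium fluorescence (ex 480/em 530) read kinetically for agonist response.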

[33] = target: Galactokinase (Homo sapiens) (UniProt P51570); assay: qHTS Validation Assay for Inhibitors of Human Galactokinase (GALK) (AID 493189)
Procedure, shortened: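 Compounds were pin-transferred into ATP buffer, then GALK-galactose mix was added (final 5 nM enzyme, 100 uM galactose, 35 uM ATP). After 1 h at room temperature, remaining ATP was measured luminescently.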

[34] = Validation screen for small molecules that induce DNA re-replication in SW480 colon adenocarcinoma cells (AID 504364)
Procedure, shortened: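 SW480 cells seeded at 250 per well were exposed to compound or DMSO for 48 hr at 37 C, 5% CO2, then stained with Hoechst for 40 min. DNA content per nucleus was imaged (405 nm ex, 500-530 nm em).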

[35] = target: Voltage-gated inwardly rectifying potassium channel KCNH2 (Homo sapiens) (UniProt Q12809); assay: qHTS Assay for Small Molecule Inhibitors of the Human hERG Channel Activity (AID 588834);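 also: top concentration of the series differs between compounds; lower thallium flux fluorescence means stronger hERG block; nearly all actives have a fitted effect of over 50% in size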
Procedure, shortened: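 Measured: FluxOR fluorescence after thallium stimulation in U2OS cells transduced with hERG by baculovirus. Compounds pre-incubated around 10 min; medium Opti-MEM with 2% FCS. AC50 from Hill equation.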

Sequence of Thyrotropin receptor (Homo sapiens) (P16473 whole entry, looked up): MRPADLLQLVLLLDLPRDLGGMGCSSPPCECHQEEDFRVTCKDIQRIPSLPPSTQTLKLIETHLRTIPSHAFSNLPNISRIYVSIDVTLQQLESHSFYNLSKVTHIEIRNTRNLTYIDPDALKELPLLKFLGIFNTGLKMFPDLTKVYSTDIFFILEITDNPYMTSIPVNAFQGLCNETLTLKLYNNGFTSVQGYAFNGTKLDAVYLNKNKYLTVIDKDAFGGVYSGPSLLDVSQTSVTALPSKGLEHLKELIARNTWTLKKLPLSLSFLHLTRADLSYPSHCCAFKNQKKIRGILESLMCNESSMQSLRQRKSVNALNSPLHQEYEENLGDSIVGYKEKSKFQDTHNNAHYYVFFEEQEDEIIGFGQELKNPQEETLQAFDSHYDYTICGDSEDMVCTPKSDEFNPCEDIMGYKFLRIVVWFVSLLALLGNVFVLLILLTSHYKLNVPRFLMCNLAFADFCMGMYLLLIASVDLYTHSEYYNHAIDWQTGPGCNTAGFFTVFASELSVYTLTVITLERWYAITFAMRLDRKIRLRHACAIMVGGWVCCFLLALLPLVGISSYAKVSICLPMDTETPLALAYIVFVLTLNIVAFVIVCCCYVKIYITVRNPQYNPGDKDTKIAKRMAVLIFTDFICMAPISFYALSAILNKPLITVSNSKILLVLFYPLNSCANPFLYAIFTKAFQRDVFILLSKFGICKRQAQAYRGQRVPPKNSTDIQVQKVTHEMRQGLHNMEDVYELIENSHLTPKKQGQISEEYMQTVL
Sequence of RecQ-like DNA helicase BLM (Homo sapiens) (P54132 whole entry, looked up): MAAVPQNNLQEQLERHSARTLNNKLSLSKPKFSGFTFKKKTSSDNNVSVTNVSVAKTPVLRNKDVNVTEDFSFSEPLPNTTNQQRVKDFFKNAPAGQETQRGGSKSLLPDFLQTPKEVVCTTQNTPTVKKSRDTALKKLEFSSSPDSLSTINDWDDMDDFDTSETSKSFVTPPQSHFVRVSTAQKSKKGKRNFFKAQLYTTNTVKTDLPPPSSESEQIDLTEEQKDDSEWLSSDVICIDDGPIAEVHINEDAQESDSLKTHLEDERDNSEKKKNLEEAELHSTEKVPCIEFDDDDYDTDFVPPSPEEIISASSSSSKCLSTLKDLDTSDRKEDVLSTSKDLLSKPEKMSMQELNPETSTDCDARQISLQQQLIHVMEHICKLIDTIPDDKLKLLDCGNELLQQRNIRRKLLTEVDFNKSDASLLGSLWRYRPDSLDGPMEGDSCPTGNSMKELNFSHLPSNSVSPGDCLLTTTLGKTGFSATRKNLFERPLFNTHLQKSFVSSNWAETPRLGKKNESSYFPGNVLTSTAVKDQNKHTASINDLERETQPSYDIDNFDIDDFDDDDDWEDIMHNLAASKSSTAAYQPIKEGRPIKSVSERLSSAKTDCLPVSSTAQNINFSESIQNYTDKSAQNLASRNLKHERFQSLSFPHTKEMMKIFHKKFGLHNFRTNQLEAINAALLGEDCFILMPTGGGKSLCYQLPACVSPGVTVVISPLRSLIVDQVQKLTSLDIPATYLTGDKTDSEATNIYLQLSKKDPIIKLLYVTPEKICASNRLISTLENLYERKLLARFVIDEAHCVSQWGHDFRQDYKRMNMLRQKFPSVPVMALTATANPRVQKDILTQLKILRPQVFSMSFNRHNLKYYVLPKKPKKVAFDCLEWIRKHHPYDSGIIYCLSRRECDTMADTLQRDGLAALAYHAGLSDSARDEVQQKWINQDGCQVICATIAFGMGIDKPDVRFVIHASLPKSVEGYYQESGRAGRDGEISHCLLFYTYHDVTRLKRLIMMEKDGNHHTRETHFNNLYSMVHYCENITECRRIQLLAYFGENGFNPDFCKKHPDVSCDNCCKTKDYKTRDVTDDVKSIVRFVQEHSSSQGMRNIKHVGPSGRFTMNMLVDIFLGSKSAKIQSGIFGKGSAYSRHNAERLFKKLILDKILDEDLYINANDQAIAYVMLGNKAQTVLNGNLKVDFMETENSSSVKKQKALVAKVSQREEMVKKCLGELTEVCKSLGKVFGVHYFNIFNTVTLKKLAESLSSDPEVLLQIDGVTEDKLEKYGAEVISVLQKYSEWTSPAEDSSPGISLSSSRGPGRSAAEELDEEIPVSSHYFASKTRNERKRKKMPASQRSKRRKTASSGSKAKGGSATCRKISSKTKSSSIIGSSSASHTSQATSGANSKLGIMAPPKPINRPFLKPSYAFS
Sequence of Thyrotropin-releasing hormone receptor (Homo sapiens) (P34981 whole entry, looked up): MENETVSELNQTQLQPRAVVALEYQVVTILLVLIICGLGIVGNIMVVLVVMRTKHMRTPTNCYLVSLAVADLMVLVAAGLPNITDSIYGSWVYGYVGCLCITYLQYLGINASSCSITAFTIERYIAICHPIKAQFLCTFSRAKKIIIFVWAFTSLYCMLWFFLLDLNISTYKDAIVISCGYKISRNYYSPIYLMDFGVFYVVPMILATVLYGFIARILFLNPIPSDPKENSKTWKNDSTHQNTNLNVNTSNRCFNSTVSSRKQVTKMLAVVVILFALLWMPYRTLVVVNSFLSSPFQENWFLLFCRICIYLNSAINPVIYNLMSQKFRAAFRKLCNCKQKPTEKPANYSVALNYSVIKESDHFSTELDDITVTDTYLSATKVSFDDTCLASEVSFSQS
Sequence of Ferritin light chain (Equus caballus) (P02791 2-175 limits assumed): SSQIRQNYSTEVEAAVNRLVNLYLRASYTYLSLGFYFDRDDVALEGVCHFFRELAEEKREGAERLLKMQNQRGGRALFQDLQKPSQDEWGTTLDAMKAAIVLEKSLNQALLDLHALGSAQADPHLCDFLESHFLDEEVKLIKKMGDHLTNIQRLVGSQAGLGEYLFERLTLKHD
Sequence of M-phase phosphoprotein 8 (Homo sapiens) (Q99549 whole entry, looked up): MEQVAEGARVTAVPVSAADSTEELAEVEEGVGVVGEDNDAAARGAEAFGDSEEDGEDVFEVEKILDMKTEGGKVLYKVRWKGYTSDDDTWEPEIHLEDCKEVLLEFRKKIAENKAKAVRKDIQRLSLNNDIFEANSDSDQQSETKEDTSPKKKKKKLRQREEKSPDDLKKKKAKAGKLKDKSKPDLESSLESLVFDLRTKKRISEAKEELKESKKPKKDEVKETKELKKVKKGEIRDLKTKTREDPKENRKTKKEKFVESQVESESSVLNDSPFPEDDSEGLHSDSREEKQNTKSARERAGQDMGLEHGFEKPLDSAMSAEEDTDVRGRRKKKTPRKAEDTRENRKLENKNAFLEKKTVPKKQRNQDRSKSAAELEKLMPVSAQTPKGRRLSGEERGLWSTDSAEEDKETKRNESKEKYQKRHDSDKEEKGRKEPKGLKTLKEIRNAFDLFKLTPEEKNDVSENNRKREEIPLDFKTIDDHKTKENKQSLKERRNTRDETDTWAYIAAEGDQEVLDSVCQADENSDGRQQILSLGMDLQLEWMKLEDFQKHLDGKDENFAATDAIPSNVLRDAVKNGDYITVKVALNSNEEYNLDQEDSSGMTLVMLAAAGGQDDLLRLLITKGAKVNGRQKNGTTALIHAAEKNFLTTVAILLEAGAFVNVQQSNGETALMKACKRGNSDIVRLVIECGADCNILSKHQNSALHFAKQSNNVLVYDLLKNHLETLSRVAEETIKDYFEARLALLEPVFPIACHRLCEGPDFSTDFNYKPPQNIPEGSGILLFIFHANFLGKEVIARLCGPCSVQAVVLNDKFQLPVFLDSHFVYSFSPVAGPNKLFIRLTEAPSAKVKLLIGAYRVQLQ
Sequence of ATP-dependent DNA helicase Q1 (Homo sapiens) (P46063 whole entry, looked up): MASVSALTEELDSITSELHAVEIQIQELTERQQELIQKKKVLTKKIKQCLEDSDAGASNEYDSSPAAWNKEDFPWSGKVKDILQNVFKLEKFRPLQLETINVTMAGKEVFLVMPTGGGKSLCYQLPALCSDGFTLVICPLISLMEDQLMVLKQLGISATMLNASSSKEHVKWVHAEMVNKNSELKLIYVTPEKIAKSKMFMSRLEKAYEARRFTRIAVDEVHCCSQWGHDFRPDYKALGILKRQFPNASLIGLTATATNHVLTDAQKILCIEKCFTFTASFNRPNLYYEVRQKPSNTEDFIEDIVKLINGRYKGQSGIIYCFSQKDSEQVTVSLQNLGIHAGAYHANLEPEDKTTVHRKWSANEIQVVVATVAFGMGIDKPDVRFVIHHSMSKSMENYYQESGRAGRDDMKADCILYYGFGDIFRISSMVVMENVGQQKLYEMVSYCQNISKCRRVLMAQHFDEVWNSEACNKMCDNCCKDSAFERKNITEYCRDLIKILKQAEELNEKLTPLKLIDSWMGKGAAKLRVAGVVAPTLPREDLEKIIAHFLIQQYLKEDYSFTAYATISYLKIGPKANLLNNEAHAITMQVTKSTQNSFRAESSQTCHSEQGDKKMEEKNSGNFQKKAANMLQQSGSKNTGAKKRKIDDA
Sequence of Galactokinase (Homo sapiens) (P51570 whole entry, looked up): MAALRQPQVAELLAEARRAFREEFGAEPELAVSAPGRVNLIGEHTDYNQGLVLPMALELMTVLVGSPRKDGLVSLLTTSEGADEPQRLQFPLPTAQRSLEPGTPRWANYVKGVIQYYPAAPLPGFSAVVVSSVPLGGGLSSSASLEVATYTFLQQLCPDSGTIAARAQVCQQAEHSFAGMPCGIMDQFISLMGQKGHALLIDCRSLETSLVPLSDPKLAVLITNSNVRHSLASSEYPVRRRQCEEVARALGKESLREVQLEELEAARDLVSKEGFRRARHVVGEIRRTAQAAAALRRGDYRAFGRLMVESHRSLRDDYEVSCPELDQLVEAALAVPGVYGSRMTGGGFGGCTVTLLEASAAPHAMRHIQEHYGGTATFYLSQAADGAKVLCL
Sequence of DNA repair nuclease/redox regulator APEX1 (Homo sapiens) (P27695 whole entry, looked up): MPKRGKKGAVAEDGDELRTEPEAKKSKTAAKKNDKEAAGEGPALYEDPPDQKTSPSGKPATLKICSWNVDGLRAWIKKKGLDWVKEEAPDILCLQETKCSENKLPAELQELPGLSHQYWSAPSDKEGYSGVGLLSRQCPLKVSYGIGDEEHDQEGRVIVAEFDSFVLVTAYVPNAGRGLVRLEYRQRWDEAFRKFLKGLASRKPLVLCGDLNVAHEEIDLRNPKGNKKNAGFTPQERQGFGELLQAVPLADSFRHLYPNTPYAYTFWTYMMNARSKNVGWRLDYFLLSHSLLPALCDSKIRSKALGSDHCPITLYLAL

CC(=O)Oc1cc2c(c(C)c1OC(C)=O)CC=C1[C@@]2(C)CC[C@@]2(C)[C@H]3C[C@](C)(C(=O)O)CC[C@]3(C)CC[C@]12C
Potency [1]: 19.2 µM (active) | Potency [2]: 21.5 µM (active) | Potency [3]: 13.4 µM (active) | Potency [4]: 3.49 µM (active) | Potency [5]: 158 µM (active) | Potency [6]: 35.5 µM (active) | Potency [7]: 13.1 µM (active) | Potency [8]: inactive

Clc1cc(OCc2nnc3sc(Cc4ccccc4)nn23)c(Cl)cc1OCc1nnc2sc(Cc3ccccc3)nn12
Potency [1]: 12.6 µM (active) | Potency [4]: 3.55 µM (active) | Potency [5]: 28.2 µM (active) | Potency [6]: 7.94 µM (active) | Potency [9]: inactive

CCCCCCCCCCCCCC(=O)N[C@@H](C)[C@H](O)c1ccccc1
activity change, negative = inhibition [3]: 10.8% [at 6.83 µM] (inactive)

CN(C)C1CCc2[nH]c3ccc(NC(=O)c4ccc(F)cc4)cc3c2C1 (stereo not given)
Potency [3]: inactive | Potency [10]: inactive

NC(CCC(=O)NCS(=O)(=O)O)C(=O)O (stereo not given)
outcome [11]: inactive | activity change, negative = inhibition ([12]; at 57.5 µM (top of the series)): 1.69% (inactive) | max response ([12]; measured here: cell count channel max response): 45.8% | max response ([12]; measured here: lipid channel max response): 46.4% | Potency [13]: inactive | Potency [14]: inactive | Potency [15]: inactive | Potency [16]: inactive | Potency [17]: inactive | Potency [18]: inactive | Potency [19]: inactive | Potency [20]: inactive | Potency [21]: inactive | outcome [22]: inactive | outcome [23]: inactive | Potency [24]: inactive | Potency [25]: inactive | Potency [26]: inactive | Potency [27]: inactive | Potency [28]: inactive | Potency [29]: inactive | outcome [30]: inactive | outcome [31]: inactive | activation [32]: 1.56% (inactive) | outcome [33]: inactive | outcome [34]: inactive | Potency [35]: inactive | Potency [3]: inactive | Potency [8]: inactive
